From PubChem BioAssay
For part of these data: Potency and affinity values are given separately. Active and inactive are the calls of the source.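 How the source made its calls, unless noted: active means calcium signal cut by more than 3 SD below the full-agonist control yet still positive, in both repeats and the earlier primary screen; inactive means the rest.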

Legend:
[1] = tested on: TRPC4 beta (transient receptor potential cation channel C4), mouse; experiment: activators of mouse TRPC4 channel, confirmation, cell-based, Fluo4 calcium, HEK293 TRPC4beta/mu-opioid, duplicates, 10 µM (AID 2426;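 active means fluorescence ratio normalized to control raised more than 50% in primary screen plus both repeat runs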;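 further: percent rise of integrated ratio over buffer wells lacking compound which define 0%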); details: Fluo4 calcium fluorescence, at 10 µM; stronger effect = higher value
[2] = tested on: transient receptor potential cation channel C4 beta (TRPC4), mouse; experiment: activators of mouse TRPC4 channel, confirmation, cell-based, second round, Fluo4, HEK293 TRPC4beta/mu-opioid, 1 µM (AID 2461;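 active means primary screen active and over 50% activation in each of two duplicate runs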;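 on activation: 0% = wells without test compound as baseline of integrated fluorescence ratio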); details: Fluo4 calcium fluorescence, at 1 µM; stronger effect = higher value
[3] = tested on: TRPC4 (transient receptor potential cation channel C4 beta), mouse; experiment: positive allosteric modulators of mouse TRPC4, confirmation, cell-based, second round, Fluo-4, HEK293 TRPC4beta/mu-opioid, 1 µM (AID 2554;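 active means primary screen hit whose fluorescence ratio, in both repeats, exceeds the weak agonist control mean by 3 SD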); details: DAMGO EC20, Fluo-4 calcium flux, at 1 µM; stronger effect = higher value
[4] = tested on: TRPC4 beta (transient receptor potential cation channel C4), mouse; experiment: positive allosteric modulators of mouse TRPC4, confirmation, cell-based, Fluo-4, HEK293 TRPC4beta/mu-opioid (AID 2555;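 active means primary screen hit whose calcium fluorescence ratio, in both repeats, exceeds the weak agonist control mean by 3 SD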); details: DAMGO EC20, Fluo-4 calcium flux, at 10 µM; stronger effect = higher value
[5] = target: Short transient receptor potential channel 4 (Mus musculus) (UniProt Q9QUQ5); experiment: inhibitors of mouse TRPC4 channel, confirmation, cell-based, Fluo4, HEK293 TRPC4beta/mu-opioid (AID 2636); details: DAMGO, Fluo4 calcium flux, at 10 µM; stronger effect = higher value
[6] = target: Short transient receptor potential channel 4 (Mus musculus) (UniProt Q9QUQ5); experiment: inhibitors of mouse TRPC4 channel, confirmation, cell-based, second round, Fluo4, HEK293 TRPC4beta/mu-opioid, 1 µM (AID 2637;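 active means calcium signal ratio cut to more than 3 SD under the fully stimulated control mean yet still positive, in both repeats and the primary screen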); details: Fluo4 calcium flux, DAMGO, at 1 µM; stronger effect = higher value
[7] = target: Short transient receptor potential channel 4 (Mus musculus) (UniProt Q9QUQ5); experiment: TRPC4 positive allosteric modulators, dose response, cell-based, HEK293 TRPC4/mu-opioid, Fluo-4 calcium, EC20 DAMGO (AID 434941;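 active means earlier screen potentiator hit that boosts the TRPC4 ion channel at some dose, with a dose response; inactive means no potentiation, no dose response, or not a prior hit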;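 further: calcium entry triggered by an EC20 dose of DAMGO at the co-expressed mu-opioid receptor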)
[8] = target: Short transient receptor potential channel 4 (Mus musculus) (UniProt Q9QUQ5); experiment: mouse TRPC4 channel inhibitors, dose response, cell-based, HEK293 TRPC4/mu-opioid, Fluo-4 calcium (AID 434942;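 active means primary screen inhibitor hit that blocks the TRPC4 channel at some tested dose, yielding a dose curve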)
[9] = target: Short transient receptor potential channel 6 (Mus musculus) (UniProt Q61143); experiment: inhibition of mouse TRPC6 channel, confirmation, selectivity assay for TRPC4 inhibitor project, cell-based, HEK293, membrane potential dye, duplicate (AID 434948;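 active means active in primary screen and both duplicates, each dropping signal beyond three positive-control SD with fluorescence still positive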); details: HEK293 TRPC6, membrane potential dye fluorescence, at 10 µM, stimulated with maximal-effect acetylcholine; stronger effect = higher value
[10] = target: Short transient receptor potential channel 6 (Mus musculus) (UniProt Q61143); experiment: activation of mouse TRPC6 channel, confirmation, selectivity assay for TRPC4 activator project, cell-based, HEK293, membrane potential dye, duplicate (AID 434950;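 active means membrane potential signal rise above negative control mean plus 3 SD in both duplicates, also active in the earlier TRPC4 screen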;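 on activation: 0% = buffer only wells and 100% = acetylcholine maximal-effect wells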); details: HEK293 TRPC6, membrane potential fluorescence, at 10 µM; stronger effect = higher value
[11] = target: Short transient receptor potential channel 6 (Mus musculus) (UniProt Q61143); experiment: TRPC6 potentiation by TRPC4 potentiator hits, confirmation, selectivity assay for TRPC4 potentiator project, HEK293 cells, membrane potential dye, duplicate (AID 434952;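 active means compound raising the membrane signal above positive-control mean plus 3 SD in both repeats, and a primary screen hit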); details: HEK293 TRPC6, membrane potential dye fluorescence, at 10 µM, maximal acetylcholine added after compound; stronger effect = higher value
[12] = target: Short transient receptor potential channel 4 (Mus musculus) (UniProt Q9QUQ5); experiment: calcium flux activators in TRPC4/5HT1a cells, counter-screen for TRPC4 activator project, cell-based, second counter screen, HEK293 TRPC4/5HT1a, Fluo-4 (AID 434977;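 active means calcium signal rise above buffer-control mean plus 5 SD in both duplicates, and also a hit in the primary screen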;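 on activation: plate controls were assay buffer for no effect and maximal serotonin response for full effect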); details: Fluo-4 calcium flux, at 10 µM; stronger effect = higher value
[13] = calcium flux inhibitors in TRPC4/5HT1a cells, confirmation, counter-screen for TRPC4 inhibitor project, cell-based, second counter screen, HEK293 TRPC4/5HT1a, Fluo-4 (AID 434978;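 active means primary screen active whose calcium signal fell more than 3 SD beyond the full-serotonin control mean in both duplicate plates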;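 further: serotonin given first at submaximal then at maximal dose after compound preincubation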); details: Fluo-4 calcium flux, at 10 µM, serotonin added to trigger calcium flux; stronger effect = higher value
[14] = tested on: TRPC4 (mouse), co-expressed with 5HT1a in HEK293; experiment: calcium flux potentiators in TRPC4/5HT1a cells, confirmation, counter-screen for TRPC4 potentiator project, cell-based, second counter screen, HEK293 TRPC4/5HT1a, Fluo-4 (AID 434979;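 active means signal rise over 3 SD above mean of control wells given weak agonist, in both repeats and first screen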); details: Fluo-4 calcium flux, at 10 µM, serotonin added at its EC20 dose; stronger effect = higher value
[15] = calcium flux activation in mu-opioid HEK293 cells, confirmation, counter-screen for TRPC4 activator project, cell-based, HEK293 mu-opioid receptor line (AID 449723;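 active means hit in primary screen, with calcium signal over 5 SD above buffer well mean in both duplicates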;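 further: counter screen cells carry the mu-opioid receptor alone and lack TRPC4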); details: Fluo-4 calcium fluorescence, at 10 µM; stronger effect = higher value
[16] = calcium flux enhancement in mu-opioid HEK293 cells, confirmation, counter-screen for TRPC4 allosteric potentiator project, cell-based, HEK293 mu-opioid receptor line (AID 449724;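 active means calcium signal rise more than 3 SD above the low-dose agonist control mean, in both duplicate plates and the primary screen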); details: Fluo-4 calcium flux, at 10 µM, compound added before EC20 DAMGO stimulus; stronger effect = higher value

Short transient receptor potential channel 4 (Mus musculus), sequence (Q9QUQ5 whole entry, looked up): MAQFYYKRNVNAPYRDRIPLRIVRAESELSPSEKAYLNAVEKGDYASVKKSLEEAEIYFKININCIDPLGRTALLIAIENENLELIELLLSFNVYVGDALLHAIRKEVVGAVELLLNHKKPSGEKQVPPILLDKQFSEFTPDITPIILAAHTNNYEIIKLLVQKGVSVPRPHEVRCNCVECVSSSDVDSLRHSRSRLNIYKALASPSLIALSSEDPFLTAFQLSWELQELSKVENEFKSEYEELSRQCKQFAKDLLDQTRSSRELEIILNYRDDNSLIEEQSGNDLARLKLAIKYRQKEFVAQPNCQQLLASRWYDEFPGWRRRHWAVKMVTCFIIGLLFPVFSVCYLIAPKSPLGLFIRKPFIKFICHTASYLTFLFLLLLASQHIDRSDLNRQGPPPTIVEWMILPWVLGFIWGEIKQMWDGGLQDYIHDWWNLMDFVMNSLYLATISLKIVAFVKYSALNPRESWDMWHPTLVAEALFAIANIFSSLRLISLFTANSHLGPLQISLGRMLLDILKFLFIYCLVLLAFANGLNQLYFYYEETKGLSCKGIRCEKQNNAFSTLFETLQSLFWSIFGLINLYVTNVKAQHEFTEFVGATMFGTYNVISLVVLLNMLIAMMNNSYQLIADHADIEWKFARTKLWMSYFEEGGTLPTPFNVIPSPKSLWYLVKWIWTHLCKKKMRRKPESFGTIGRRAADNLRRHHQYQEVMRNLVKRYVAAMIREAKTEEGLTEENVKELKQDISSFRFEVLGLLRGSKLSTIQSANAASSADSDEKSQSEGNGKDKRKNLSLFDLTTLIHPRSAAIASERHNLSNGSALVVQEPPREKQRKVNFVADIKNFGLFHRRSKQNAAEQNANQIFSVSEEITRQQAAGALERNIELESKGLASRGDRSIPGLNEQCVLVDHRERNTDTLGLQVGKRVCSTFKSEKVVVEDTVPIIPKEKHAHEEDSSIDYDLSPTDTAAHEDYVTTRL
Short transient receptor potential channel 6 (Mus musculus), sequence (Q61143 whole entry, looked up): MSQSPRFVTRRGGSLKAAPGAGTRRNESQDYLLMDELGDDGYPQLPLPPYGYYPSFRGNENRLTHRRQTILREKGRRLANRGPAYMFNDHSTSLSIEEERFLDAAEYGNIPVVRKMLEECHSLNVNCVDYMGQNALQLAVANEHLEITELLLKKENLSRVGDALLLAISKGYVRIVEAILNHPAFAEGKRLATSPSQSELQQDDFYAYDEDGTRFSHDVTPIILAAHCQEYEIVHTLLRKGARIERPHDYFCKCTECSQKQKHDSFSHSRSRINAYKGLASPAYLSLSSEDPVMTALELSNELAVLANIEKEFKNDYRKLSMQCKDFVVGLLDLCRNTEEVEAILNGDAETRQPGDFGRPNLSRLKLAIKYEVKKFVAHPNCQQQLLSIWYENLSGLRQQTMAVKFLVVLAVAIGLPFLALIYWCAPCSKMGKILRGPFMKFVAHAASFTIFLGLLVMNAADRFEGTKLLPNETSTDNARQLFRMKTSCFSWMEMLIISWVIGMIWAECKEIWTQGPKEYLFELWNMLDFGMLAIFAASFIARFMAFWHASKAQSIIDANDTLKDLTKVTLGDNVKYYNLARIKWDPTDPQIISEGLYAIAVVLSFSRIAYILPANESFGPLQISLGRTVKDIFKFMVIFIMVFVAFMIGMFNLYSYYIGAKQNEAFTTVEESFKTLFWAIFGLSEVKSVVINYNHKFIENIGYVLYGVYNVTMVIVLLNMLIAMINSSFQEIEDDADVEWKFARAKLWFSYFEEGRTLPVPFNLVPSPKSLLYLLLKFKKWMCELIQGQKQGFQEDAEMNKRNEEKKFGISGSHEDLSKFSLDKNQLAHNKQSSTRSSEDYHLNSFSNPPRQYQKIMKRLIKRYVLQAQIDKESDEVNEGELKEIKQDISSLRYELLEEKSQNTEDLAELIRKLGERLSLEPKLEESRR

Nc1c(C(=O)c2ccccc2)sc2nsc(SCCN3CCCC3)c12
active: activation [1] 89% | activation [10] 410% | activation [12] 93% | activation [15] 84.3%
inactive: outcome [2] | outcome [3] | outcome [4] | outcome [5] | outcome [6] | outcome [7] | outcome [8] | outcome [9] | outcome [11] | outcome [13] | outcome [14] | outcome [16]

Cc1cccc(C(=O)NC(=S)NNC(=O)Cc2ccccc2)c1
active: activation [1] 238% | activation [10] 32.5% | activation [12] 133% | activation [15] 44.1%
inactive: outcome [2] | outcome [3] | outcome [4] | outcome [5] | outcome [6] | outcome [7] | outcome [8] | outcome [9] | outcome [11] | outcome [13] | outcome [14] | outcome [16]

COc1ccc(C(CNc2ncnc3sc(C)c(C)c23)N(C)C)cc1 (stereo not given)
inactive: outcome [3] | outcome [4] | outcome [5] | outcome [6] | outcome [7] | outcome [8] | outcome [9] | outcome [10] | outcome [11] | outcome [12] | outcome [13] | outcome [14] | outcome [15] | outcome [16]
active: activation [1] 227% | activation [2] 113%

CCOC(=O)C1(CCCc2ccccc2)CCN(Cc2cnn(C)c2)CC1
active: activation [1] 92% | activation [10] 69%
inactive: outcome [2] | outcome [3] | outcome [4] | outcome [5] | outcome [6] | outcome [7] | outcome [8] | outcome [9] | outcome [11] | outcome [12] | outcome [13] | outcome [14] | outcome [15] | outcome [16]

CCN1CCN(c2ccc(S(=O)(=O)N3CCOCC3)cc2NC(=O)/C=C/c2ccc(OC)cc2OC)CC1
active: activation [1] 112% | activation [12] 6.55%
inactive: outcome [2] | outcome [3] | outcome [4] | outcome [5] | outcome [6] | outcome [7] | outcome [8] | outcome [9] | outcome [10] | outcome [11] | outcome [13] | outcome [14] | outcome [15] | outcome [16]

COc1ccccc1N1CCN(C(c2cccs2)C(C)NC(=O)c2ccco2)CC1 (stereo not given)
inactive: outcome [2] | outcome [3] | outcome [4] | outcome [5] | outcome [6] | outcome [7] | outcome [8] | outcome [9] | outcome [11] | outcome [12] | outcome [13] | outcome [14] | outcome [15] | outcome [16]
active: activation [1] 73% | activation [10] 32%

O=C(NCc1ccccc1)C1=C[C@@H](C2CCCCC2)C[C@@H](OCc2ccc(CO)cc2)O1
active: activation [1] 183% | activation [10] 30.5% | activation [12] 112%
inactive: outcome [2] | outcome [3] | outcome [4] | outcome [5] | outcome [6] | outcome [7] | outcome [8] | outcome [9] | outcome [11] | outcome [13] | outcome [14] | outcome [15] | outcome [16]

CN1CCN(Cc2nc3c(c(=O)[nH]c(=O)n3C)n2Cc2c(F)cccc2Cl)CC1
inactive: outcome [4] | outcome [5] | outcome [6] | outcome [7] | outcome [8] | outcome [9] | outcome [11] | outcome [13] | outcome [15] | outcome [16]
active: activation [1] 135% | activation [2] 80% | potentiation [3] 11% | activation [10] 30% | activation [12] 17.9% | potentiation [14] 36.3%

O=C(NC(=S)NNC(=O)c1cccs1)c1ccc(Br)o1
active: activation [1] 202% | activation [12] 117% | activation [15] 28.6%
inactive: outcome [2] | outcome [3] | outcome [4] | outcome [5] | outcome [6] | outcome [7] | outcome [8] | outcome [9] | outcome [10] | outcome [11] | outcome [13] | outcome [14] | outcome [16]

CN(CCc1ccccn1)C(=O)CC1C(=O)NCCN1Cc1ccc(-c2ccccc2)cc1 (stereo not given)
inactive: outcome [2] | outcome [3] | outcome [4] | outcome [5] | outcome [6] | outcome [7] | outcome [8] | outcome [9] | outcome [11] | outcome [13] | outcome [14] | outcome [15] | outcome [16]
active: activation [1] 130% | activation [10] 42.5% | activation [12] 31.3%

Cc1cccc(C(=O)OC2CCCN(C)C2)c1C (stereo not given)
inactive: outcome [2] | outcome [3] | outcome [4] | outcome [5] | outcome [6] | outcome [7] | outcome [8] | outcome [9] | outcome [11] | outcome [13] | outcome [14] | outcome [15] | outcome [16]
active: activation [1] 76% | activation [10] 60.5% | activation [12] 20%

CCCCN(CC)CCCNC(=O)Cn1nc(Cc2cccnc2)c2ccccc2c1=O
inactive: outcome [2] | outcome [3] | outcome [4] | outcome [5] | outcome [6] | outcome [7] | outcome [8] | outcome [9] | outcome [10] | outcome [11] | outcome [13] | outcome [14] | outcome [15] | outcome [16]
active: activation [1] 86% | activation [12] 28.3%

COC(=O)c1ccc(N2CCN(C)CC2)c(NC(=O)c2cccs2)c1
inactive: outcome [2] | outcome [3] | outcome [4] | outcome [5] | outcome [6] | outcome [7] | outcome [8] | outcome [9] | outcome [10] | outcome [11] | outcome [13] | outcome [14] | outcome [16]
active: activation [1] 138% | activation [12] 52.7% | activation [15] 15.6%

Cc1ccc(-n2cc(CNC(C)c3cnn(C)c3)c(-c3ccc(F)cc3)n2)cc1 (stereo not given)
inactive: outcome [3] | outcome [4] | outcome [5] | outcome [6] | outcome [7] | outcome [8] | outcome [9] | outcome [11] | outcome [13] | outcome [14] | outcome [15] | outcome [16]
active: activation [1] 232% | activation [2] 103% | activation [10] 33% | activation [12] 5.72%

Cc1ccccc1C(=O)NNC(=S)NC(=O)COc1ccccc1
inactive: outcome [2] | outcome [3] | outcome [4] | outcome [5] | outcome [6] | outcome [7] | outcome [8] | outcome [9] | outcome [10] | outcome [11] | outcome [13] | outcome [14] | outcome [16]
active: activation [1] 180% | activation [12] 127% | activation [15] 43.2%
